Experimental findings from the supplement of paper PMC12636033 are described below.

± gives the standard deviation of the averaged measurements. The full ranking holds about 33,000 sequences; the median of “E-score (rank enrichment, -0.5 to 0.5)” is about -0.0068, and the highest 2% start at about 0.24. Shown is part of a subset that was picked to be rich in the highest values.

The test concerns muMax20 (Max(13-93) K31hArg/K57hArg, M65Nle). Kind of test: PBM 8-mer E-score (E-score (rank enrichment, -0.5 to 0.5)); higher = stronger preferential binding. The procedure: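 Protein binding microarray (universal PBM chip covering all 10-mers in fixed probe flanks) with chemically synthesized human Max(13-93) bHLH-LZ analogs (not full-length Max) bearing noncanonical residues (hArg, Tha, Aib, Nle at 65) and aromatic Cys staples. Read-out per 8-mer (and its reverse complement): E-score (rank-based enrichment, -0.5 to 0.5) and Z-score of median probe intensity.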
For the sequence CCGTGACA, the “PBM 8-mer E-score” value was determined as 0.0799 ± 0.03.
For ACGCGGGG, the “PBM 8-mer E-score” value is 0.0227 ± 0.021.
Consider ACGCACAT, for which the “PBM 8-mer E-score” value was 0.277 ± 0.039.
In the case of GCCCTCGA, the “PBM 8-mer E-score” value is -0.118 ± 0.0058.
As to CAGAGCTA, the “PBM 8-mer E-score” value worked out at -0.25 ± 0.013.
As to ACTATTAA, the “PBM 8-mer E-score” value turned out to be 0.149 ± 0.011.
Then AGTAATAA, with 0.271 ± 0.0094; and ACCAATTG, with 0.211 ± 0.013; and ACCTATCA, with 0.0576 ± 0.061.
The figure for CCCACGCG is 0.246 ± 0.025; for CACTTGCC it is 0.168 ± 0.14.
AACGTTGA: the “PBM 8-mer E-score” value was found to be 0.212 ± 0.038.
For TAAATATA, the “PBM 8-mer E-score” value turned out to be 0.246 ± 0.014.
Consider ATGCAACA, for which the “PBM 8-mer E-score” value was 0.211 ± 0.041.
Then ATACAGTA, with 0.233 ± 0.095; and GCATATAA, with 0.113 ± 0.027; and GTACATAA, with 0.175 ± 0.0024.
AGACCCCA: the “PBM 8-mer E-score” value worked out at 0.177 ± 0.046.
In the case of AGGGCAAA, the “PBM 8-mer E-score” value was determined as -0.0293 ± 0.034.
Take ACCTGTTC: the “PBM 8-mer E-score” value was 0.0511 ± 0.016.
Take CAGTCATA: the “PBM 8-mer E-score” value was determined as 0.0326 ± 0.1.
As to ATGATATG, the “PBM 8-mer E-score” value came out at 0.21 ± 0.12.
Then CCTCCGGC, with -0.116 ± 0.096; and ACGTGAGG, with 0.111 ± 0.1.
Consider TATAATAA, for which the “PBM 8-mer E-score” value is 0.315 ± 0.015.
Regarding AATATACA, the “PBM 8-mer E-score” value is 0.293 ± 0.01.
Take ACATATTA: the “PBM 8-mer E-score” value is 0.241 ± 0.011.
GCATCATA: the “PBM 8-mer E-score” value came out at 0.274 ± 0.019.
ATAAGAAC: the “PBM 8-mer E-score” value was 0.24 ± 0.081.
The figure for AGACAATC is 0.0672 ± 0.021; for GTAAGGCA it is 0.203 ± 0.12; for GTGCCCTA it is -0.0334 ± 0.02.
Take GAATAACC: the “PBM 8-mer E-score” value is 0.0359 ± 0.041.
Turning to CGTCGGGC, the “PBM 8-mer E-score” value is -0.152 ± 0.008.
For TATGCCCA, the “PBM 8-mer E-score” value is -0.151 ± 0.043.
Take ACTATAGA: the “PBM 8-mer E-score” value amounted to 0.117 ± 0.049.
With AAGATAAC, the “PBM 8-mer E-score” value is 0.172 ± 0.07.
As to CAAAACCA, the “PBM 8-mer E-score” value was 0.0801 ± 0.046.
Consider CTAGGTGA, for which the “PBM 8-mer E-score” value is 0.108 ± 0.032.
With AGGAACTA, the “PBM 8-mer E-score” value is -0.0068 ± 0.0036.
Consider AGTGTGAT, for which the “PBM 8-mer E-score” value is 0.125 ± 0.043.
With GAGCCAAC, the “PBM 8-mer E-score” value came to -0.0474 ± 0.026.
The figure for AAAAGATG is 0.263 ± 0.086; for ACAGCAGG it is -0.0464 ± 0.034.
Then CCCATGCA, with 0.133 ± 0.01; and CTTGGAGC, with -0.103 ± 0.13; and ATAAACGA, with 0.229 ± 0.033.
As to AAAAAGCC, the “PBM 8-mer E-score” value is 0.166 ± 0.028.
In the case of GTCTGCCA, the “PBM 8-mer E-score” value was -0.165 ± 0.0054.
In the case of CATTATTC, the “PBM 8-mer E-score” value was 0.104 ± 0.032.
Turning to AACTACAA, the “PBM 8-mer E-score” value was 0.0818 ± 0.066.
As to CACAATAC, the “PBM 8-mer E-score” value amounted to 0.126 ± 0.028.
The figure for AAAATATA is 0.21 ± 0.055; for GTTAGATA it is 0.164 ± 0.13.
Consider AAAGCGCA, for which the “PBM 8-mer E-score” value is 0.0206 ± 0.012.
GTATATAA: the “PBM 8-mer E-score” value was found to be 0.202 ± 0.069.
Turning to GGTTTATA, the “PBM 8-mer E-score” value was found to be 0.051 ± 0.032.
Consider GACACTGA, for which the “PBM 8-mer E-score” value is -0.11 ± 0.068.
With CCGAGGAA, the “PBM 8-mer E-score” value was 0.0622 ± 0.053.
As to AGATCTTC, the “PBM 8-mer E-score” value was found to be -0.15 ± 0.053.
In the case of CGTTCGCA, the “PBM 8-mer E-score” value was found to be -0.0226 ± 0.0093.
Turning to GGTAAACA, the “PBM 8-mer E-score” value was 0.163 ± 0.037.
With AGCATGTC, the “PBM 8-mer E-score” value amounted to 0.0591 ± 0.078.
For CATGTGAC, the “PBM 8-mer E-score” value stood at 0.314 ± 0.075.
On to GATGCGTA, for which the “PBM 8-mer E-score” value turned out to be 0.0917 ± 0.02.
For ATATATTC, the “PBM 8-mer E-score” value amounted to 0.201 ± 0.041.
Turning to CTGAGCTA, the “PBM 8-mer E-score” value is -0.17 ± 0.098.
As to ACATATGG, the “PBM 8-mer E-score” value came out at 0.12 ± 0.078.
As for ATCGGTTA, the “PBM 8-mer E-score” value was -0.0224 ± 0.05.
Regarding ATTATTTA, the “PBM 8-mer E-score” value was determined as 0.256 ± 0.072.
Consider CTCCAAGC, for which the “PBM 8-mer E-score” value is -0.018 ± 0.00052.
Take CCTTGCGC: the “PBM 8-mer E-score” value was -0.034 ± 0.012.
For AGCAACAA, the “PBM 8-mer E-score” value is -0.0639 ± 0.14.
With GACAATAC, the “PBM 8-mer E-score” value is 0.21 ± 0.021.
For AATGAATT, the “PBM 8-mer E-score” value turned out to be 0.238 ± 0.013.
With AATACCTA, the “PBM 8-mer E-score” value came to 0.214 ± 0.067.
The figure for ATCAACAT is 0.241 ± 0.022; for GCACATAA it is 0.151 ± 0.038; for TATAACAA it is 0.258 ± 0.015.
CATATAGA: the “PBM 8-mer E-score” value was 0.145 ± 0.049.
AAATGTAA: the “PBM 8-mer E-score” value came out at 0.157 ± 0.049.
On to CTATGATA, for which the “PBM 8-mer E-score” value was -0.0149 ± 0.015.
Then ATATAAAT, with 0.308 ± 0.0047; and AACACTCT, with -0.00142 ± 0.039; and ACATGTGG, with 0.335 ± 0.035.
With CTGAGCAG, the “PBM 8-mer E-score” value was found to be -0.139 ± 0.067.
As to ATGAGACC, the “PBM 8-mer E-score” value was -0.0938 ± 0.12.
Then ACGCTAAG, with -0.149 ± 0.038.
Consider ATCTGACG, for which the “PBM 8-mer E-score” value is -0.0395 ± 0.07.
Then TAATCTGA, with -0.0143 ± 0.051.
Regarding CATGGCAC, the “PBM 8-mer E-score” value was 0.0103 ± 0.037.
Consider ATATTAAA, for which the “PBM 8-mer E-score” value came out at 0.326 ± 0.0046.
Then AATTAAAC, with 0.268 ± 0.072; and ACATCACA, with 0.221 ± 0.009.
